# Assay results: PubChem BioAssay (EPA / NIEHS)
# The source made the active and inactive calls. Rule for the calls: active = hit-call score of the fitted dose curve at least 0.9, where 1 is the maximum; inactive = score below 0.9.
# Read-out: Alkaline Phosphatase, Placental (ALPP) gene, ALPP (gene 250)
# Experiment: LTEA_HepaRG_ALPP: Life Technologies and Expression Analysis (LTEA) Assay for Alkaline Phosphatase, Placental (ALPP) gene using HepaRG (AID 2283468);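 for AC50: ALPP transcript by TaqMan qRT-PCR normalized to ACTB GAPDH and POLR2A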
# Details: mRNA level, 48 h; actives raise or lower the signal
# Method: LTEA_HepaRG is a cell based, multiplexed-readout assay that uses HepaRG, a human liver cell line, with measurements taken at 48 hours after chemical dosing on a 96-well plate.LTEA_HepaRG_ALPP is one of 102 assay component(s) measured in the LTEA HepaRG cell culture assay. It is a marker of Cell proliferation, survival, death.Data from the assay component LTEA_HepaRG_ALPP was analyzed into 1 endpoint. This assay endpoint, LTEA_HepaRG_ALPP, was analyzed with bidirectional fitting relative to DMSO as the negative control and baseline of activity. Using a type of inducible reporter, measures of mRNA induction for gain or loss-of-signal activity can be used to understand regulation of transcription factor activity. To generalize the intended target to other relatable targets, this assay endpoint is annotated to the phosphatase intended target family, where the subfamily is Cell proliferation, survival, death.
# A total of 1060 chemcials from the ToxCast library were tested in eight-point concentration-response experiments. Cell culture and cytotoxicity assays were conducted at Thermo Fisher Scientific's Custom Services facility (Madison, WI). A single lot of human HepaRG cells (Thermo Fisher Scientific, Frederick, MD) was used for the cell culture experiments. 96-well format collagen type I coated plates of human HepaRG cells were prepared using established methods. Briefly, cryopreserved HepaRG cells were thawed, plated at a density of approximately 100,000 cells/well in HepaRG Thaw, Plate, and General Purpose media (HPRG770, Thermo Fisher Scientific), and incubated for 48 hours. 0.5% DMSO was selected as vehicle control to balance the requisite need of DMSO in HepaRG cultures to maintain differentiation (for example, baseline metabolism, proportions of hepatocytes vs. cholangiocytes), while enabling further hepatic receptor pathway activation (for example, PXR and CAR) in response to chemical exposure. 48 hours after plating, the culture medium was replaced with HepaRG Serum-Free Incudtion Media. Cells were exposed to each test chemical in duplicate and maintained in CO2 incubators for another 48 hours. Chemical plates were thawed to room temperature and 200x concentrations of treatment groups were prepared. 8-point conentration-reponse curves were made with the highest exposure at 100 uM, followed by half-log dilutions, all in 0.5% DMSO. Each test plate contained variouse controls, induction positive controls (1mM phenobarbital), cytotoxicity positive controls ([…] aflatoxin B1), vehicle controls (0.5% DMSO), and total lysis controls (0.5% DMSO). Cell morphology images were taken using an Essen IncuCyte FLR automated microscope, with six 96-well plates imaged in about 24 minutes. Images were captured and exported and JPEG files. Spent culture media was transfered to black-well plates for the LDH assay, and remaining media was sorted at -80 C for later use. Cells were treated with RLT buffer and frozen until shipped for gene expression analysis. Total RNA was isolated from the cell suspension in 75 uL of Buffer RLT (Qiagen, Germantown, MD 20874) by Quintiles/Expression Analysis (Durham, NC) using a custom isolation procedure. Total RNA from each plate well was transferred to a preamplification plate. Fluidigm's 96.96 Dynamic ArrayTM (Fluidigm, Amsterdam, the Netherlands) technology was used for gene expression analyses by quantitative reverse transcription polymerase chain reaction (qRT-PCR, performed by Quintiles/Expression Analysis, Durham, NC)89. Standard TaqManTM Assays (Applied Biosystems/ThermoFisher Scientific, Foster City, CA) were used to assess the expression of 93 genes selected based on their selectivity and sensitivity to important hepatic receptors known to be modulated by environmental chemicals; importance in human hepatocyte functionality; and hepatotoxicity. […]
Structure (SMILES),AC50,outcome
O=C(CCCN1CCC(O)(c2ccc(Cl)cc2)CC1)c1ccc(F)cc1,36 µM (active),
CCCCC=O,,inactive
Cc1[nH]nc2c1N=C(c1ccccc1Cl)c1cc([N+](=O)[O-])ccc1N2,1.59 µM (active),
CCCCCCCCCCCCCCC,,inactive
CN(C)CCOC(c1ccccc1)c1ccccc1,,inactive
OCC(CO)(CBr)CBr,,inactive
CCCCc1oc2ccccc2c1C(=O)c1cc(I)c(OCCN(CC)CC)c(I)c1,22.8 µM (active),
CN(Cc1cnc2nc(N)nc(N)c2n1)c1ccc(C(=O)N[C@@H](CCC(=O)O)C(=O)O)cc1,,inactive
CCCCC(CC)C(=O)O (stereo unspecified),,inactive
CCCCCCCCCCCCOS(=O)(=O)O,,inactive
CC(=O)Nc1ccc(O)cc1,,inactive
CS(=O)(=O)c1ccc([C@@H](CC2CCCC2)C(=O)Nc2cnccn2)cc1Cl,81.2 µM (active),
N=C(N)c1ccc(OCCCCCOc2ccc(C(=N)N)cc2)cc1,,inactive
O=C1NS(=O)(=O)c2ccccc21,,inactive
O=C(c1ccccc1)c1ccccc1,,inactive
CCC(C)c1ccccc1O (stereo unspecified),,inactive
